# Laboratory results taken from PubChem BioAssay.
# Active and inactive are the calls of the source.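 Rule for the calls, unless noted: active = visually confirmed hit in the image check and inhibition above 20%; inconclusive = visually confirmed hit but inhibition not above 20%; inactive = no visual hit in the image check.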
# Experiments:
# [1] = inhibitors of TNFa-induced NFkB p65 translocation, primary screen, imaging, HUVEC, MLSMR starter and 10KST1 sets (AID 438;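 active = inhibition above 20% together with a positive visual image hit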;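 note: compound added about 3h40 before a 20 min TNFalpha stimulation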;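 for inhibition: signal is the nuclear over cytoplasmic p65 intensity ratio per well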); conditions: HUVEC TNFa-induced p65 nuclear translocation; cell count: measured here: nuclei count (cytotoxicity indicator), at 2.08 µM; inhibition: at 2 µM, stronger effect = higher value, 0% TNFa-plus-vehicle, 100% no-TNFa wells
# [2] = reduction of polyQ htt aggregates in cells – imaging, exon1htt(103Q)mCFP cells, high-content imaging, primary screen (AID 483;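 active = visual image review flags a hit and inhibition of aggregation exceeds 20%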;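 note: compound exposure lasted 3 days before fixation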;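 for nuclei count: percent of the per-plate median nuclei count of sample wells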); conditions: exon1htt(103Q)mCFP cell line, aggregate imaging, at 2 µM; inhibition of aggregation: stronger effect = higher value; nuclei count: measured here: cell count, toxicity
# [3] = endothelial E-selectin expression blockers – imaging, HUVEC, immunofluorescence, MLSMR starter and 10KST1 sets, primary screen (AID 487); conditions: HUVEC TNFalpha-induced E-selectin immunofluorescence imaging, at 2 µM; inhibition: stronger effect = higher value; nuclei count: measured here: cell number, toxicity;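 for inhibition: signal is fraction of cell area covered by stained E-selectin grains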;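 for nuclei count: 100% = median nuclei count of all wells on the same plate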
# [4] = target: Voltage-gated potassium channel subunit beta-2 (Rattus norvegicus) (UniProt P62483); assay: inhibitors of rat Kvbeta2 reductase activity – biochemical, NADPH fluorescence, primary screen (AID 622;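 active = fluorescence slope higher than the sample average by over 3 SD, cut at about -0.22 in these data, passing the limit was not always enough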;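 note: slope of raw intensity against log time taken from 70 to 1610 s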); conditions: recombinant KvBeta, 4-cyanobenzaldehyde reduction, at 10 µM, stronger effect = higher value
# [5] = target: Voltage-gated potassium channel subunit beta-2 (Rattus norvegicus) (UniProt P62483); assay: enhancers of rat Kvbeta2 NADPH turnover – biochemical, NADPH fluorescence, primary screen (AID 623;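 active = NADPH fluorescence slope more negative than the mean of all samples by about 3 SD, 99.7% confidence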;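 note: fluorescence intensity change per second fitted from 20 to 320 s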); conditions: Recombinant KvBeta, NADPH fluorescence decrease slope, 10 min; at 10 µM; stronger effect = lower value
# [6] = target: Alpha-2C adrenergic receptor (Homo sapiens) (UniProt P18825); assay: compounds altering alpha2C-coupled GIRK flux – cell-based, HEK293 alpha2C/GIRK1/2, thallium flux, primary screen (AID 624;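 active = fluorescence slope after compound addition differing from the mean of all screened samples at 99.7% confidence, in either direction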;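 note: slope of fluorescence ratio to pre-addition baseline per second over 15 to 24 s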); conditions: thallium flux BTC fluorescence, at 10 µM, actives lie on both sides
# [7] = blockers of RIG-like receptor reporter activation – cell-based, Sendai virus stimulus, luciferase, 10K MLSCN set, TLR/RLR signaling modifier project, primary screen (AID 602276;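 active = inhibition at or above 50% at 10 µM; inactive = inhibition below 50%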;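 note: firefly luciferase from ISG56 promoter only with Renilla not read in this screen; 0% = Sendai virus plus DMSO and 100% = medium plus DMSO without virus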); conditions: HEK293 RL24 IRF3 luciferase reporter, at 10 µM, stronger effect = higher value
# [8] = TLR3 IRF3 reporter activation blockers – cell-based, poly I:C stimulus, luciferase, 10K MLSCN set, primary screen (AID 602277;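 active = inhibition of the reporter signal at or above 50%; inactive = inhibition below 50%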); conditions: HEK293-TLR3 RL24 IRF3 luciferase reporter, at 10 µM, stronger effect = higher value
# Sequence of Alpha-2C adrenergic receptor (Homo sapiens) (P18825 whole entry, looked up): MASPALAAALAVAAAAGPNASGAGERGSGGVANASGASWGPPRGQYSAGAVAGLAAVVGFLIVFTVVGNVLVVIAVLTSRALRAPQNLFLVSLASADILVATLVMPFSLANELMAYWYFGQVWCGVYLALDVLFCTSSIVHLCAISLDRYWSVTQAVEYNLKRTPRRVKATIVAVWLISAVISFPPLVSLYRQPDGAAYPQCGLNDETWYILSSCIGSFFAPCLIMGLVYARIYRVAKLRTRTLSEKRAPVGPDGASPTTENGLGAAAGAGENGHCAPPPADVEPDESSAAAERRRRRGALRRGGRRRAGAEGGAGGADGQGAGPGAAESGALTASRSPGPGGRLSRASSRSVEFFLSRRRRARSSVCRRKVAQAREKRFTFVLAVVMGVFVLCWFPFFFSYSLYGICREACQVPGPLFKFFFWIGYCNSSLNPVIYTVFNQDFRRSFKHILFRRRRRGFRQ
# Sequence of Voltage-gated potassium channel subunit beta-2 (Rattus norvegicus) (P62483 whole entry, looked up): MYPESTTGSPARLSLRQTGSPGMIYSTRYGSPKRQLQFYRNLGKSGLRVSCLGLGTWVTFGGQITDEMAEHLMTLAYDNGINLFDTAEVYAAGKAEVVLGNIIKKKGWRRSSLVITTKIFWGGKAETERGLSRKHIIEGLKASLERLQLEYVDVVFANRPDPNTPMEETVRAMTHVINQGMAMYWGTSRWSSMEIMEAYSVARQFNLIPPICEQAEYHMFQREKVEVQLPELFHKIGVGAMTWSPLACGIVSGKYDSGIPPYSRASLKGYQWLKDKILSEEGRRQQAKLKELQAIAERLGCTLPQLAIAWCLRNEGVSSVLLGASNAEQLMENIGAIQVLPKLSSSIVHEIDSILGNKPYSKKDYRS
SMILES,cell count [1],inhibition [1],inhibition of aggregation [2],nuclei count [2] [%],inhibition [3],nuclei count [3] [%],fluorescence slope [4],NADPH fluorescence slope [5],slope [6],inhibition [7],inhibition [8]
Cc1nn(C)c(C)c1S(=O)(=O)N1CCCC(C(=O)N2CCN(c3ccc(Cl)cc3)CC2)C1 (stereo not drawn),288,-3.9% (inactive),-45.6% (inactive),94.8,-270% (inactive),85.9,-0.591 (inactive),-1.7e-05 (inactive),0.00589 (inactive),11.1% (inactive),11.6% (inactive)
COc1cccc(CNC(=O)C2CCN(C(=O)N(C)C)CC2)c1,569,8.3% (inactive),-46.5% (inactive),52.8,-15.7% (inactive),109,-0.345 (inactive),-6.9e-05 (inactive),0.00563 (inactive),11.6% (inactive),32.8% (inactive)
Cc1ccc(S(=O)(=O)Nc2cc(C(=O)O)ccc2N2CCCCC2)cc1,518,-20.1% (inactive),15.4% (inactive),98.1,-107% (inactive),114,-0.42 (inactive),-2.5e-05 (inactive),0.00575 (inactive),11.2% (inactive),29.2% (inactive)
COc1ccc(-c2[nH]nc3c2C(c2ccncc2)C(C#N)=C(N)O3)cc1 (stereo not drawn),441,6% (inactive),2.5% (inactive),113,-6.7% (inactive),100,-0.31 (inactive),-4.4e-05 (inactive),0.00483 (inactive),6.11% (inactive),99% (active)
Cc1ccc(-c2noc(CCC(=O)NC3CCCc4ccccc43)n2)cc1 (stereo not drawn),377,-2% (inactive),5.2% (inactive),108,-27.6% (inactive),85.8,-0.411 (inactive),-3.2e-05 (inactive),0.00255 (inactive),19.1% (inactive),18.8% (inactive)
COc1ccc(C)cc1NC(=O)CCC(=O)Nc1ccc2nc(N3CCN(C)CC3)cc(C)c2c1,623,1.5% (inactive),-9.5% (inactive),104,-62.6% (inactive),108,-0.428 (inactive),6e-06 (inactive),0.00326 (inactive),-21.1% (inactive),-51.1% (inactive)
O=C(c1ccco1)N1CCN(c2cccc(Cl)c2)CC1,665,-1.9% (inactive),5.4% (inactive),115,24.2% (inactive),91.6,-0.507 (inactive),-7.7e-05 (inactive),0.00406 (inactive),-26.6% (inactive),-76.9% (inactive)
CC1=C(C(=O)Nc2ccc(F)cc2)C(c2cccc(C)c2)n2nc(CCCO)nc2N1 (stereo not drawn),784,-3.5% (inactive),6.5% (inactive),88.4,-32.3% (inactive),133,-0.405 (inactive),-1.6e-05 (inactive),0.00457 (inactive),13.9% (inactive),41.1% (inactive)
Cn1cccc1Cc1nnc(SCC(=O)Nc2ccc(F)cc2F)n1-c1ccc(F)cc1,664,-5.5% (inactive),-16.9% (inactive),93.7,-12.3% (inactive),99.4,-0.546 (inactive),-7.7e-05 (inactive),0.00521 (inactive),10.4% (inactive),32.3% (inactive)
CCSc1nncn1/N=C/c1ccc(OC)c(OC)c1,403,-9.6% (inactive),32.4% (inactive),89.8,39.9% (inactive),82.5,-0.319 (inactive),2e-05 (inactive),0.00581 (inactive),-8.45% (inactive),-5.17% (inactive)
Cc1csc2ncc(C(=O)N3CCc4ccccc43)c(=O)n12,601,5.3% (inactive),-17% (inactive),104,10% (inactive),110,-0.551 (inactive),-4.3e-05 (inactive),0.00571 (inactive),11.1% (inactive),39.2% (inactive)
CCOC(=O)Nc1ccc2c(c1)N(C(=O)OCCN(C)C)c1ccccc1CC2,425,-7.7% (inactive),25.6% (inactive),57.1,-16.3% (inactive),75.4,-0.563 (inactive),-2.3e-05 (inactive),0.00722 (inactive),6.83% (inactive),30.5% (inactive)
CCC(Sc1nc(-c2ccccc2)c(C#N)c(=O)[nH]1)C(=O)Nc1cc(C)on1 (stereo not drawn),327,2.5% (inactive),-9.8% (inactive),115,-74.9% (inactive),127,-0.357 (inactive),-1.8e-05 (inactive),0.00594 (inactive),6.22% (inactive),7.77% (inactive)
CCOc1ccc(NC(=O)C2CC(=O)N(CC)C(=Nc3ccc4c(c3)OCO4)S2)cc1 (stereo not drawn),356,-6.2% (inactive),12.9% (inactive),81.1,-125% (inactive),113,-0.358 (inactive),-6.3e-05 (inactive),0.00411 (inactive),-1.73% (inactive),1.26% (inactive)
O=C(O)c1ccccc1S(=O)(=O)NCC(O)COc1ccc(Br)cc1 (stereo not drawn),435,3.5% (inactive),-17% (inactive),106,31.4% (inactive),81.4,-0.39 (inactive),2.1e-05 (inactive),0.00443 (inactive),10.6% (inactive),14.4% (inactive)
CCOc1cc(C(=O)NCc2nnc(SCC(=O)OC)n2C)cc(OCC)c1OCC,291,10% (inactive),17% (inactive),55.3,1.2% (inactive),101,-0.337 (inactive),-1.2e-05 (inactive),0.00327 (inactive),10.7% (inactive),16% (inactive)
COCCNC(=O)CN1CCN(C(c2ccccc2)c2ccccc2)CC1,240,-6.6% (inactive),18.2% (inactive),77.7,-7.5% (inactive),86.9,-0.556 (inactive),-4.9e-05 (inactive),0.00771 (inactive),-12.4% (inactive),-6.81% (inactive)
COc1cccc(-c2nc(CS(=O)(=O)CC(=O)N3CCc4ccccc4C3)c(C)o2)c1,813,-17.7% (inactive),-2% (inactive),93,-74.3% (inactive),117,-0.522 (inactive),-1.8e-05 (inactive),0.00747 (inactive),6.4% (inactive),16% (inactive)
COc1ccc(C(=O)Oc2c(CN3CCOCC3)cc(Cl)c3cccnc23)cc1OC,601,-2.4% (inactive),-3.9% (inactive),100,-53.1% (inactive),111,-0.533 (inactive),-2.5e-05 (inactive),0.00812 (inactive),-3.08% (inactive),30.9% (inactive)
COC(=O)CCC(=O)Nc1cccc(Br)c1,495,-5.7% (inactive),-24.7% (inactive),111,56.2% (active),91.4,-0.478 (inactive),-0.000246 (inactive),0.00597 (inactive),9.55% (inactive),17.4% (inactive)
Cc1cc(C)n2cc(CSc3nnnn3-c3ccc(Cl)cc3)nc2n1,446,2.4% (inactive),-22.5% (inactive),99.6,15.8% (inactive),91.8,-0.517 (inactive),-3.7e-05 (inactive),0.00492 (inactive),19.2% (inactive),16.6% (inactive)
c1ccc(-c2ccccc2OCCn2cncn2)cc1,780,-12.5% (inactive),22.9% (inactive),112,-63.6% (inactive),111,-0.485 (inactive),-3e-05 (inactive),0.00513 (inactive),2.95% (inactive),26% (inactive)
Cc1ccccc1OCC(O)CN (stereo not drawn),298,15.6% (inactive),32.2% (active),104,14.2% (inactive),95.6,-0.542 (inactive),1.7e-05 (inactive),0.00273 (inactive),-20.3% (inactive),-17.4% (inactive)
COCc1nnc(NC(=O)CCCOc2ccccc2)s1,732,2.1% (inactive),-7.8% (inactive),92,-11.3% (inactive),103,-0.42 (inactive),9.1e-06 (inactive),0.00536 (inactive),1.61% (inactive),9.03% (inactive)
COc1ccc(-c2oc3ncn(CCN4CCOCC4)c(=N)c3c2-c2ccc(OC)cc2)cc1,688,-9.5% (inactive),17.4% (inactive),75.4,-16.4% (inactive),98,-0.32 (inactive),-6.6e-05 (inactive),0.00302 (inactive),1.98% (inactive),-0.246% (inactive)
Cc1nc(N2CCC(C)CC2)c2c(C)c(C(=O)O)sc2n1,657,-4.1% (inactive),31% (inactive),66.2,-72.5% (inactive),103,-0.303 (inactive),1.1e-05 (inactive),0.00417 (inactive),14% (inactive),23.3% (inactive)
Cc1cc(C)nc(SCc2csc(N)n2)n1,338,-3.6% (inactive),-3.1% (inactive),81.8,-56.8% (inactive),100,-0.347 (inactive),-4.2e-05 (inactive),0.00565 (inactive),-0.264% (inactive),-2.76% (inactive)
Cc1cc(NS(=O)(=O)Cc2ccccc2)cc(C)c1OCC(=O)N1CCOCC1,323,-3.3% (inactive),-14.1% (inactive),86.8,-47.7% (inactive),104,-0.478 (inactive),-4.7e-05 (inactive),0.00653 (inactive),14.5% (inactive),10.6% (inactive)
